# Experimental data taken from PubChem BioAssay (NCATS).
# Records with an inconclusive call do not appear. Where a call stands in place of a potency, no number is given. A number with no mark means an inactive call. Activity calls are given as the source filed them. The call rests on the fitted dose curve; in most records, active means well fitted curve in the direction sought with a large enough effect; inconclusive means small, poorly fitted or top-dose-only effect, or another doubt; inactive means no such curve, though single readings can be large; an effect the other way counts as inactive or inconclusive. Where a SMILES comes first, the peptide text is derived from it. [ ]: non-standard residue; d: D form. ξ: configuration not given here. ξPhe(βξ-Me) = CC(c1ccccc1)C(N)C(=O)O; GABA = NCCCC(=O)O
# Tests used:
# Tov-21-G = experiment: Primary qHTS to identify gynecologic anti-cancer compounds using libraries of approved drugs and bioactive compounds (AID 1345084); details: Gynecologic cancer cell panel viability, ATPlite luminescence, 48 h; series mostly up to 57.5 µM; further: nearly all actives have a fitted effect of over 55% in size
# Outline: (§1)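 Cells, 1,000 per well, were allowed to settle for 16 h at 37 C before compound addition. Five concentrations were tested for 48 h, and viability was read by ATPlite luminescence after 15 min at room temperature.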
# Tov112D = experiment: as above; details: Gynecologic cancer cell panel viability, ATPlite luminescence, 48 h; series mostly up to 57.5 µM
# Outline: as §1
# [1] = qHTS assay to identify inhibitors of the type 1 interferon - major histocompatibility complex class I in skeletal muscle: Counter screen cell viability and HiBit confirmation (AID 1347412); details: iHSKM muscle cells + IFN-b, HiBiT or CellTiter-Glo, 24 h; further: nearly all actives have a fitted effect of over 60% in size
# Outline: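 HLA-B*08:01–HiBiT knock-in immortalized human myoblasts (C25cl48) stimulated with 4.0 ng/ml human IFN-beta and dosed with compound in a 12-point 1:3 titration (top final 46 uM). After 24 hrs at 37 C, HiBiT lytic luminescence or CellTiter Glo ATP read out.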
# [2] = Drug repurposing screens with cells derived from glioblastoma tumor samples (AID 1345199); details: GBM patient neurospheres viability, ATP luminescence, 48 h; further: nearly all actives have a fitted effect of over 40% in size
# Outline: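 Four patient lines of CD133+ GBM neurospheres were screened at several concentrations; hits were retested in those lines plus three slower-growing GBM lines, using 48-hour treatment and ATP-based viability.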
# [3] = at 46.1 µM (top of the series), tumour line C
# Potency means the concentration at half of the fitted maximal effect.
structure (smiles),measurement,setting,value
COc1cc(/C=C/C(=O)OC(C)(C)C(OC2OC(CO)C(O)C(O)C2O)C(=O)OCc2ccc(OC3OC(CO)C(O)C(O)C3O)cc2)ccc1O (configuration not stated),Potency,Tov-21-G,inactive
same,Potency,Tov112D,inactive
CC(C)CC1NC(=O)C(C(C)c2ccccc2)NC(=O)C(C(C)C)NC(=O)C(C)NC(=O)CCCNC(=O)C(Cc2c[nH]c3ccccc23)NC(=O)C(C)NC1=O (stereo not drawn) (cyclo([GABA]AV[ξPhe(βξ-Me)]LAW); configuration not given here),Potency,Tov-21-G,inactive
same,Potency,Tov112D,inactive
Cc1cc(Nc2ncc(Cl)c(Nc3ccccc3S(=O)(=O)C(C)C)n2)c(OC(C)C)cc1C1CCNCC1,Potency,Tov-21-G,inactive
same,Potency,Tov112D,inactive
same,Potency,[1]; Viability,27900 nM (active)
CCOc1cc2ncc(C#N)c(Nc3ccc(OCc4ccccn4)c(Cl)c3)c2cc1NC(=O)/C=C/CN(C)C,Potency,Tov112D,inactive
same,Potency,[1]; HiBiT,1570 nM (active)
CC1(C)CCCC2(C)C3=C(C(=O)OC3O)C(O)CC12 (configuration not stated),Potency,Tov-21-G,inactive
same,Potency,Tov112D,inactive
O=C(Nc1cccnn1)N1CCC(=Cc2cccc(Oc3ccc(C(F)(F)F)cn3)c2)CC1,Potency,Tov-21-G,inactive
same,Potency,Tov112D,inactive
Cc1nnc(C(C)C)n1C1CC2CCC(C1)N2CC[C@H](NC(=O)C1CCC(F)(F)CC1)c1ccccc1 (some centres not stated),Potency,Tov-21-G,inactive
same,Potency,Tov112D,inactive
CCOC(=O)N1CCC(NCCNC(=O)c2ccccc2C)CC1,Potency,Tov-21-G,inactive
same,Potency,Tov112D,inactive
C[C@H]1[C@H](C)CC[C@]2(C(=O)O)CC[C@]3(C(=O)O)C(=CCC4[C@@]5(C)CC[C@H](O[C@@H]6O[C@H](C)[C@@H](O)[C@H](O)[C@H]6O)C(C)(C)C5CC[C@]43C)[C@H]12 (some centres not stated),Potency,Tov-21-G,inactive
same,Potency,Tov112D,inactive
C=CCc1ccc(O[C@@H]2O[C@H](CO)[C@@H](O)[C@H](O)[C@H]2O)c(OC)c1,Potency,Tov-21-G,inactive
same,Potency,Tov112D,inactive
C[C@]12C=CC(=O)N[C@@H]1CC[C@@H]1[C@@H]2CC[C@]2(C)[C@@H](C(=O)Nc3cc(C(F)(F)F)ccc3C(F)(F)F)CC[C@@H]12,"activity, negative = cell killing",[2]; [3],-29.8%
OC[C@H]1O[C@@H](n2cnc3c2NC=NC[C@H]3O)C[C@@H]1O,Potency,Tov-21-G,inactive
same,Potency,Tov112D,inactive
same,"activity, negative = cell killing","[2]; at 45.9 µM (top of the series), tumour line B",2.62%
same,"activity, negative = cell killing","[2]; at 45.9 µM (top of the series), tumour line D",-21%
same,"activity, negative = cell killing","[2]; at 46 µM (top of the series), tumour line A",-9.89%
same,"activity, negative = cell killing",[2]; [3],8.32%
CC(C)N=c1cc2n(-c3ccc(Cl)cc3)c3ccccc3nc-2cc1Nc1ccc(Cl)cc1,"activity, negative = cell killing","[2]; at 20 µM (top of the series), tumour line C",-8.51%
same,Potency,[2]; tumour line A,5010 nM (active)
CC(C(=O)O)C1CCC2(C)C3C(=O)C=C4C(CCC(=O)C4(C)C)C3(C)CCC12C (configuration not stated),Potency,Tov-21-G,inactive
same,Potency,Tov112D,inactive
C[C@@H]1O[C@@H](O[C@H]2[C@H](OC(=O)[C@]34CCC(C)(C)C[C@H]3C3=CCC5[C@@]6(C)C[C@H](O)[C@H](O[C@@H]7O[C@H](CO[C@@H]8OC[C@H](O)[C@H](O)[C@H]8O)[C@@H](O)[C@H](O)[C@H]7O)C(C)(C)C6CC[C@@]5(C)[C@]3(C)C[C@H]4O)OC[C@@H](O)[C@@H]2O)[C@H](O)[C@H](O[C@@H]2OC[C@](O)(CO)[C@H]2O)[C@H]1O[C@@H]1OC[C@H](O)[C@H](O[C@@H]2OC[C@@H](O)[C@H](O)[C@H]2O)[C@H]1O (some centres not stated),"activity change, negative = cytotoxicity",Tov-21-G,-3.09% [at 6.55 µM]
same,"activity change, negative = cytotoxicity",Tov112D,5.07% [at 6.55 µM]
CC(C)=CCC/C(C)=C/CC/C(C)=C/CC[C@]1(C)CCc2cc(O)cc(C)c2O1,Potency,Tov-21-G,inactive
same,Potency,Tov112D,inactive
C[C@@H]1O[C@@H](O[C@@H]2[C@@H](O)[C@H](O[C@@H]3[C@@H](O)[C@@H](O)[C@H](O[C@H]4[C@H](OC(=O)[C@]56CCC(C)(C)C[C@H]5C5=CCC7[C@@]8(C)C[C@H](O)[C@H](O[C@@H]9O[C@@H](C)[C@H](O)[C@@H](O)[C@H]9O)[C@@](C)(CO)C8CC[C@@]7(C)[C@]5(C)C[C@H]6O)O[C@H](C)[C@H](O)[C@@H]4O)O[C@H]3C)OC[C@H]2O)[C@H](O)[C@H](O)[C@H]1O (some centres not stated),"activity change, negative = cytotoxicity",Tov-21-G,-0.124% [at 6.55 µM]
same,"activity change, negative = cytotoxicity",Tov112D,9.68% [at 6.55 µM]
COC(=O)C1=COC(OC2OC(CO)C(O)C(O)C2O)C2C1CC(OC(=O)C(O)CC(=O)O)C2C (configuration not stated),Potency,Tov-21-G,inactive
same,Potency,Tov112D,inactive
CC(=O)OCC1=C[C@H](O)[C@@H]2C(C(=O)O)=CO[C@@H](O[C@@H]3O[C@H](CO)[C@@H](O)[C@H](O)[C@H]3O)[C@H]12,Potency,Tov-21-G,inactive
same,Potency,Tov112D,inactive
COC(=O)C1C(c2ccc(O)cc2)C(C(=O)OC)C1c1ccc(O)cc1 (configuration not stated),Potency,Tov-21-G,inactive
same,Potency,Tov112D,inactive
CC1CCC2(C(=O)OC3OC(CO)C(O)C(O)C3O)CCC3(C(=O)O)C(=CCC4C5(C)CCC(OC6OC(C)C(O)C(O)C6O)C(C)(C)C5CCC43C)C2C1C (configuration not stated),Potency,Tov-21-G,inactive
same,Potency,Tov112D,inactive
CC1(C)CCC[C@@]2(C)[C@H]1[C@H](O)C=C1COC(=O)[C@@]12O,Potency,Tov-21-G,inactive
same,Potency,Tov112D,inactive
COc1cc(CC(COC2OC(CO)C(O)C(O)C2O)c2cc(/C=C/CO)cc(OC)c2O)ccc1O (configuration not stated),Potency,Tov-21-G,inactive
same,Potency,Tov112D,inactive
COC(=O)C1C(CC(C)=O)C=CC(O)C12Oc1cc(C)cc(O)c1C2=O (configuration not stated),Potency,Tov-21-G,inactive
same,Potency,Tov112D,inactive
COC1=CC(=O)O[C@@H](/C=C/c2ccccc2)[C@@H]1O,Potency,Tov-21-G,inactive
same,Potency,Tov112D,inactive
CCCOc1ccn2c(C(C)=O)cc(-c3ccccc3S(C)(=O)=O)c2c1,Potency,Tov-21-G,inactive
same,Potency,Tov112D,inactive
CC1NC(=O)CNC(=O)C(C(C)C)NC(=O)C2CCCN2C(=O)C(C(C)C)NC(=O)C(Cc2c[nH]c3ccccc23)NC1=O (configuration not stated) (cyclo(GAWVPV); configuration not given here),Potency,Tov-21-G,inactive
same,Potency,Tov112D,inactive
C=CC(C)(C)O[C@@H]1O[C@H](CO[C@@H]2OC[C@](O)(CO)[C@H]2O)[C@@H](O)[C@H](O)[C@H]1O,Potency,Tov-21-G,inactive
same,Potency,Tov112D,inactive
CC1(C)OC(=O)C(OCC2CC2)=C1c1ccc(S(C)(=O)=O)cc1,Potency,Tov-21-G,inactive
same,Potency,Tov112D,inactive
C[C@@H](O)[C@H](N)C(=O)N1CCC[C@H]1C(=O)N1CCC[C@H]1C(=O)N[C@H](C(N)=O)[C@@H](C)O (H-TPPT-NH2),"activity change, negative = cytotoxicity",Tov-21-G,0.205% [at 11.6 µM]
same,"activity change, negative = cytotoxicity",Tov112D,6.35% [at 11.6 µM]
CN(C)C/C=C/C(=O)Nc1ccc(C(=O)Nc2cccc(Nc3ncc(Cl)c(-c4c[nH]c5ccccc45)n3)c2)cc1,Potency,Tov112D,631 nM (active)
same,Potency,[1]; HiBiT,442 nM (active)
same,"activity change, negative = inhibition","[1]; Viability, at 45.9 µM (top of the series)",-19.3%
